Where “and” joins values, the source holds several entries; their conditions need not be identical. Equal values may be shown once. Results filed as inconclusive are left out. Calls of active or inactive are those of the source. The call rests on the fitted dose curve; in most records, active means well fitted curve in the direction sought with a large enough effect; inconclusive means small, poorly fitted or top-dose-only effect, or another doubt; inactive means no such curve, though single readings can be large; an effect the other way counts as inactive or inconclusive.
Columns and labels:
CRL-7250 = normal cell line; assay: Cytotoxic Profiling of Annotated Libraries Using Quantitative High-Throughput Screening (AID 1296008); conditions: Five cell lines viability, CellTiter-Glo ATP luminescence, 48-72 h; max response: active compounds read low; further: nearly all actives have a fitted effect of over 60% in size
Outline: (§1)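 Cells exposed to compounds for 48 or 72 hr at 37 degrees Celsius. Viability read as ATP-coupled luminescence with CellTiter-Glo after 10 min at room temperature.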

HEK293 = assay: as above; conditions: Five cell lines viability, CellTiter-Glo ATP luminescence, 48-72 h; max response: active compounds read low
Outline: as §1

HaCat [1] = assay: as above; conditions: Five cell lines viability, CellTiter-Glo ATP luminescence, 48-72 h; max response: active compounds read low
Outline: as §1

KB-3-1 = assay: as above; conditions: Five cell lines viability, CellTiter-Glo ATP luminescence, 48-72 h; max response: active compounds read low
Outline: as §1

NIH3T3 [2] = assay: as above; conditions: Five cell lines viability, CellTiter-Glo ATP luminescence, 48-72 h; max response: active compounds read low
Outline: as §1

MKL-1 = assay: qHTS assay to identify novel small-molecules to repurpose for Merkel cell carcinoma treatment (AID 1296009); conditions: MCC and control cell lines, CellTiter-Glo viability, 72 h; series mostly up to 46 µM; further: nearly all actives have a fitted effect of over 60% in size
Outline: (§2)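 Cells were incubated with compound for 72 hr at 37 degree celsius before CellTiter-Glo addition. Luminescence was normalized with no-cell wells as full cytotoxicity and DMSO as baseline.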

UISO = assay: as above; conditions: MCC and control cell lines, CellTiter-Glo viability, 72 h; series mostly up to 46 µM
Outline: as §2

WaGa = assay: as above; conditions: MCC and control cell lines, CellTiter-Glo viability, 72 h; series mostly up to 46 µM
Outline: as §2

HEK293T = assay: as above; conditions: MCC and control cell lines, CellTiter-Glo viability, 72 h; at 44.8 µM (top of the series) unless noted
Outline: as §2

MCC-13 = assay: as above; conditions: MCC and control cell lines, CellTiter-Glo viability, 72 h; series mostly up to 46 µM
Outline: as §2

MKL-2 = assay: as above; conditions: MCC and control cell lines, CellTiter-Glo viability, 72 h; series mostly up to 46 µM
Outline: as §2

MCC-26 = assay: as above; conditions: MCC and control cell lines, CellTiter-Glo viability, 72 h; series mostly up to 46 µM
Outline: as §2

CAOV3 = assay: Primary qHTS to identify gynecologic anti-cancer compounds using libraries of approved drugs and bioactive compounds (AID 1345084); conditions: Gynecologic cancer cell panel viability, ATPlite luminescence, 48 h; series mostly up to 57.5 µM; further: nearly all actives have a fitted effect of over 55% in size
Outline: (§3)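 Luminescence from the ATPlite ATP-monitoring reagent indicates viable cell number; lower signal means cytotoxicity. Cells received compound 16 h after seeding and were exposed for 48 h across five concentrations.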

Es-2 = assay: as above; conditions: Gynecologic cancer cell panel viability, ATPlite luminescence, 48 h; series mostly up to 57.5 µM
Outline: as §3

C33A = assay: as above; conditions: Gynecologic cancer cell panel viability, ATPlite luminescence, 48 h; series mostly up to 57.5 µM
Outline: as §3

CASKI = assay: as above; conditions: Gynecologic cancer cell panel viability, ATPlite luminescence, 48 h; series mostly up to 57.5 µM
Outline: as §3

NIH3T3 [3] = assay: qHTS assay to identify novel small-molecules to repurpose for Merkel cell carcinoma treatment (AID 1296009); conditions: MCC and control cell lines, CellTiter-Glo viability, 72 h; at 44.8 µM (top of the series) unless noted; further: nearly all actives have a fitted effect of over 60% in size
Outline: as §2

HACAT [4] = assay: as above; conditions: MCC and control cell lines, CellTiter-Glo viability, 72 h; at 44.8 µM (top of the series) unless noted
Outline: as §2
On the % scale 0 is the no-effect control and ±100 the full control effect; potency means the concentration at half of the fitted maximal effect.

COc1cc([C@@H]2c3cc4c(cc3[C@@H](O)C3COC(=O)C32)OCO4)cc(OC)c1O (stereo not given in full)
active: Potency (CRL-7250) 0.0833 µM | Potency (HEK293) 37.2 nM | Potency (KB-3-1) 0.0662 µM | Potency (NIH3T3 [2]) 0.132 µM | Potency (MKL-1) 2.35 µM | Potency (UISO) 0.0526 µM | Potency (WaGa) 0.0526 µM
inactive: max response (HaCat [1]) 3.35%

C[C@]12CC[C@H]3[C@@H](CCC4=CC(=O)CC[C@@]43C)[C@H]1CC[C@H]2OC(=O)CCC1CCCC1
inactive: max response (CRL-7250) 2.84% | outcome (HEK293) | max response (HaCat [1]) 4.09% | max response (KB-3-1) 9.03% | max response (NIH3T3 [2]) 3.21% | outcome (HEK293T) | Potency (MCC-13) | Potency (MKL-1) | Potency (MKL-2) | Potency (UISO) | Potency (WaGa)

CC1(N2CCC(n3c([C@@H]4CCCNC4)nc4ccccc43)CC2)CCCCCCC1
inactive: max response (HaCat [1]) -28.8% | Potency (MCC-13) | Potency (MCC-26)
active: Potency (CRL-7250) 14.8 µM | Potency (HEK293) 4.69 µM and 7.31 µM | Potency (MKL-1) 23.5 µM | Potency (MKL-2) 13.2 µM | Potency (CAOV3) 8.91 µM | Potency (Es-2) 22.4 µM

O=[N+]([O-])/N=C1\NCCN1Cc1ccc(Cl)nc1
inactive: max response (CRL-7250) -0.312% | outcome (HEK293) | max response (HaCat [1]) -1.41% | max response (KB-3-1) 6.99% and -6.61% | max response (NIH3T3 [2]) -2.1% | outcome (HEK293T) | Potency (MCC-13) | Potency (MCC-26) | Potency (MKL-1) | Potency (MKL-2) | Potency (UISO) | Potency (WaGa) | Potency (C33A) | Potency (CASKI) | Potency (Es-2)

CC(C)(O)C(=O)Nc1ccc([N+](=O)[O-])c(C(F)(F)F)c1
inactive: max response (CRL-7250) -26.4% | max response (HEK293) -21.8% | max response (HaCat [1]) -2.45% | max response (KB-3-1) -3.83% | outcome (NIH3T3 [2]) | Potency (MCC-13) | Potency (MKL-1) | outcome (NIH3T3 [3]) | Potency (UISO)

COc1ccc2c(c1)[C@]13CCCCC1C(C2)N(C)CC3 (stereo not given in full)
inactive: max response (CRL-7250) 4.77% | outcome (HEK293) | max response (HaCat [1]) -2.03% | max response (KB-3-1) 9.18% | outcome (NIH3T3 [2]) | outcome (HEK293T) | Potency (MCC-13) | Potency (MKL-1) | Potency (MKL-2) | outcome (NIH3T3 [3]) | Potency (UISO) | Potency (WaGa)

CN[C@@H](C)[C@H](O)c1ccccc1
inactive: max response (CRL-7250) -24.6% | outcome (HEK293) | max response (HaCat [1]) 1.69% | max response (KB-3-1) -0.943% | max response (NIH3T3 [2]) -5.73% | outcome (HEK293T) | Potency (MCC-13) | Potency (MCC-26) | Potency (MKL-1) | Potency (MKL-2) | Potency (UISO) | Potency (WaGa) | Potency (C33A) | Potency (CASKI) | Potency (Es-2)

CCC(=O)O[C@@H]1C=C2CCC3C(CCC4(C)C3CC[C@@H]4OC(=O)CC)C2CC1 (stereo not given in full)
inactive: max response (CRL-7250) -3.72% | max response (HEK293) 2.37% | max response (HaCat [1]) -20.7% | outcome (NIH3T3 [2]) | Potency (MCC-13) | Potency (MCC-26) | Potency (MKL-1) | Potency (MKL-2) | outcome (NIH3T3 [3]) | Potency (UISO) | Potency (WaGa) | Potency (C33A) | Potency (CASKI) | Potency (Es-2)

CC(C)NCC(O)c1ccc([N+](=O)[O-])cc1 (stereo not given)
inactive: max response (CRL-7250) -2.22% | max response (HEK293) -8.6% | max response (HaCat [1]) -38.9% | max response (KB-3-1) -11.6% | max response (NIH3T3 [2]) -0.143% | Potency (MCC-13) | Potency (MCC-26) | Potency (MKL-1) | Potency (MKL-2) | Potency (UISO) | Potency (WaGa) | Potency (C33A) | Potency (CASKI) | Potency (Es-2)

COc1cc2cc(c1Cl)N(C)C(=O)C[C@H](OC(=O)C(C)C)[C@]1(C)O[C@H]1[C@H](C)[C@@H]1C[C@@](O)(NC(=O)O1)[C@H](OC)C=CC=C(C)C2
active: Potency (KB-3-1) 0.332 µM
inactive: max response (CRL-7250) -68.5% | max response (HEK293) -91.4% | max response (HaCat [1]) -21.1% | max response (NIH3T3 [2]) -88.8% | Potency (MCC-13) | Potency (MCC-26) | Potency (MKL-1) | Potency (MKL-2) | Potency (UISO) | Potency (WaGa)

CC(=Cc1csc(C)n1)[C@@H]1C[C@H]2O[C@]2(C)CCC[C@H](C)[C@@H](O)[C@@H](C)C(=O)C(C)(C)[C@@H](O)CC(=O)O1
active: Potency (KB-3-1) 0.0001 µM
inactive: max response (CRL-7250) -93.2% | max response (HaCat [1]) -55% | max response (NIH3T3 [2]) -85.8% | Potency (MCC-13) | Potency (MKL-1) | Potency (MKL-2) | Potency (WaGa)

O=C(O)CNC(=O)c1c(O)c2ccccc2n(Cc2ccccc2)c1=O
inactive: outcome (HaCat [1]) | max response (KB-3-1) 5.38% and 7.42% | max response (NIH3T3 [2]) -11% and 0.668% | outcome (HACAT [4]) | outcome (HEK293T) | Potency (MCC-13) | Potency (MCC-26) | Potency (MKL-1) | Potency (MKL-2) | Potency (UISO) | Potency (WaGa) | Potency (C33A) | Potency (CASKI) | Potency (Es-2)

COc1nn(CSP(=S)(OC)OC)c(=O)s1
active: Potency (HEK293) 21700 nM | Potency (MKL-1) 24.3 µM | Potency (MKL-2) 24.3 µM | Potency (UISO) 38.6 µM
inactive: outcome (HaCat [1]) | max response (KB-3-1) -23.4% | max response (NIH3T3 [2]) -0.106% | outcome (HACAT [4]) inactive [at 92 µM] | Potency (C33A) | Potency (CASKI)
